From the supplement of paper PMC6411743
± gives the standard deviation of the averaged measurements. About 6,200 targets were measured; listed, in parts, are those with the largest changes and a random draw of the rest.

Compound: Nc1ncnc2c1ncn2[C@@H]1O[C@H](COP(=O)(O)OP(=O)(O)NP(=O)(O)O)[C@@H](O)[C@H]1O [adenylyl imidodiphosphate]
Experiment: NP40-soluble protein abundance relative to vehicle (solubility fold change) (ratio); higher = more soluble protein in presence of AMP-PNP
How it was run: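 Each value is a fold change relative to the detergent-processed vehicle, calculated per replicate from vsn-normalised intensities. Jurkat crude lysate received eight concentrations (0.1 to 10 mM) for 10 min at room temperature and 3 min at 37 °C, then was solubilised in 0.8% NP40 with benzonase (60 min, 4 °C). The ultracentrifuged supernatant was TMT-labelled and run by LC-MS/MS in three independent experiments.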

Chain of UniProt P78364 (P78364 whole entry, one chain of several): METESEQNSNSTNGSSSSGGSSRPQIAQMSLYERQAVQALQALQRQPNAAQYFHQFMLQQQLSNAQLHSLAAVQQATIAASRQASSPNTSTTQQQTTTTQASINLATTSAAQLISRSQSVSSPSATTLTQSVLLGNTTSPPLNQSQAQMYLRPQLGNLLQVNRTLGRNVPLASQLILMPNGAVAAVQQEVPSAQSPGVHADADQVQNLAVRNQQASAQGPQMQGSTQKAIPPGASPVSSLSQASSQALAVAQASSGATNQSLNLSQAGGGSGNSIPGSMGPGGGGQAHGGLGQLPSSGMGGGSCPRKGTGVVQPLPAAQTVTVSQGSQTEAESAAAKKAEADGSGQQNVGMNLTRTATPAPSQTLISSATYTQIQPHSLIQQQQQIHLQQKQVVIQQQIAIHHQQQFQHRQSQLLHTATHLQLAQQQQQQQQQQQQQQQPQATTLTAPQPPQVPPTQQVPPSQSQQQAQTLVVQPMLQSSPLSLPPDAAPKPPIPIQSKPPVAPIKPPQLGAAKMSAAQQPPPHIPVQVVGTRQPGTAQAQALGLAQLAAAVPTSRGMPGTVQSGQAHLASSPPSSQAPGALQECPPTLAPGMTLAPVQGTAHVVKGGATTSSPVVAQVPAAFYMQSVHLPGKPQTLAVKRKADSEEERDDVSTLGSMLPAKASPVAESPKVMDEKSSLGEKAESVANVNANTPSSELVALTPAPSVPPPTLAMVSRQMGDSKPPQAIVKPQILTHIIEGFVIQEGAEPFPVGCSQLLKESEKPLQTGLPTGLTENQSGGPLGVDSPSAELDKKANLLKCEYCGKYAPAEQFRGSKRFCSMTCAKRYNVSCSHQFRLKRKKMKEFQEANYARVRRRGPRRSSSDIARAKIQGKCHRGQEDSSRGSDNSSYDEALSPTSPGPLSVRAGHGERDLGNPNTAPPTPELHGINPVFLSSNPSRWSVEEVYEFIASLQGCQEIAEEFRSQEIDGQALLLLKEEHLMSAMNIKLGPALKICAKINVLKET
Chain of UniProt O60832 (O60832 whole entry): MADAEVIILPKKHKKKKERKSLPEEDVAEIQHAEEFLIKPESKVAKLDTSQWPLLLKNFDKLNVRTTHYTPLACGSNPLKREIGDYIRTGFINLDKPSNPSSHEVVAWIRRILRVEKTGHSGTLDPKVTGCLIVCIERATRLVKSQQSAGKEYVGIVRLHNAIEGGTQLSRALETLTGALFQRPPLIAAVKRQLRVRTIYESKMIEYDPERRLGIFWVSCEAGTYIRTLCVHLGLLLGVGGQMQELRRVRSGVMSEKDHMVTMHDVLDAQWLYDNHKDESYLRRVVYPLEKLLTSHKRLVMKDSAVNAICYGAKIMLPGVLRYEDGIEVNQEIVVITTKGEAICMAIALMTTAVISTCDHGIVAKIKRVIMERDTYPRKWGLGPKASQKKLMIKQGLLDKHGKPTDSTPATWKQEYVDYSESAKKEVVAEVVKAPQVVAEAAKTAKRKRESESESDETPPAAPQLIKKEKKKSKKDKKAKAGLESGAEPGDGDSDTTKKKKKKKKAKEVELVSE
Chain of UniProt Q15019 (Q15019 whole entry, one chain of several): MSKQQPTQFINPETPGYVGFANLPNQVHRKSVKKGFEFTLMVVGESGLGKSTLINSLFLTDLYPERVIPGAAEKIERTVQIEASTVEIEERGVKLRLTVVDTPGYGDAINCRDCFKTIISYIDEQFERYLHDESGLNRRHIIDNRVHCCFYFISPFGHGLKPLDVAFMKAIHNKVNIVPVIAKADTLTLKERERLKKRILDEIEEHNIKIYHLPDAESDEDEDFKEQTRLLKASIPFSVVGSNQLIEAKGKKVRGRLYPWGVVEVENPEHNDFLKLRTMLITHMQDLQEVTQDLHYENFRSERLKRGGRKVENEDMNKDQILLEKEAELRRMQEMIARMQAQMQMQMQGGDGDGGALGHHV
Chain of UniProt O60563 (O60563 whole entry): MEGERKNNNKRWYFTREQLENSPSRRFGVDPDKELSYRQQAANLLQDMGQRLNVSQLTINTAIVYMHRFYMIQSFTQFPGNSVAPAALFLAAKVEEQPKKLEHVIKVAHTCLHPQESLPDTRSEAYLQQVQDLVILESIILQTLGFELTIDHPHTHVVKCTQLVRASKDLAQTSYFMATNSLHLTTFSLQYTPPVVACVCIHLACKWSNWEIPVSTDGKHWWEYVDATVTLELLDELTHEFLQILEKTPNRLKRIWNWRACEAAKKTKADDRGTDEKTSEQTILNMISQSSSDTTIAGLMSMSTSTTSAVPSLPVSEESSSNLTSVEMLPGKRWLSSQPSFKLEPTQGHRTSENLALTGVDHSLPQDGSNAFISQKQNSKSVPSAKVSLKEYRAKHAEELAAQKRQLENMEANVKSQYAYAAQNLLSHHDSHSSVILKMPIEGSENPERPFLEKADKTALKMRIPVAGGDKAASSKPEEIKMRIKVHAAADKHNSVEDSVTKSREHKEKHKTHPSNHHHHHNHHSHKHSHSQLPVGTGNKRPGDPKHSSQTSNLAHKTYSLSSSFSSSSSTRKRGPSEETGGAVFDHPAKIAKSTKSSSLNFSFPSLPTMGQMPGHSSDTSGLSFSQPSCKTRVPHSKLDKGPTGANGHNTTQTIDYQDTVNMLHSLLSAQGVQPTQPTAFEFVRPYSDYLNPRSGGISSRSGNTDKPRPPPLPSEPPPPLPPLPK
Chain of UniProt Q9BY11 (Q9BY11 whole entry, one chain of several): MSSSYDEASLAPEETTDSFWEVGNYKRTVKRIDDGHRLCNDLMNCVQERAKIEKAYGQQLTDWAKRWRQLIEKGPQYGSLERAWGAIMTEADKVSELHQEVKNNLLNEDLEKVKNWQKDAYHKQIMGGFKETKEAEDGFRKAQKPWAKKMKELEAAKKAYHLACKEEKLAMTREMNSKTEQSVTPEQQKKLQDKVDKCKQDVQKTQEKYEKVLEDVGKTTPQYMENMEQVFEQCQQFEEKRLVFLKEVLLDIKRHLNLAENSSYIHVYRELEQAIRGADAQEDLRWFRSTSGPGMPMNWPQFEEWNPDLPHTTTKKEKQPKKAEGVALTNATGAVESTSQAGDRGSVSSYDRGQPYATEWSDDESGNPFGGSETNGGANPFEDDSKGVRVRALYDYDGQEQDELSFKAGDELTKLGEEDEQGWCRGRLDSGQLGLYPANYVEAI
Chain of UniProt I3L1I5 (I3L1I5 whole entry, looked up, one chain of several): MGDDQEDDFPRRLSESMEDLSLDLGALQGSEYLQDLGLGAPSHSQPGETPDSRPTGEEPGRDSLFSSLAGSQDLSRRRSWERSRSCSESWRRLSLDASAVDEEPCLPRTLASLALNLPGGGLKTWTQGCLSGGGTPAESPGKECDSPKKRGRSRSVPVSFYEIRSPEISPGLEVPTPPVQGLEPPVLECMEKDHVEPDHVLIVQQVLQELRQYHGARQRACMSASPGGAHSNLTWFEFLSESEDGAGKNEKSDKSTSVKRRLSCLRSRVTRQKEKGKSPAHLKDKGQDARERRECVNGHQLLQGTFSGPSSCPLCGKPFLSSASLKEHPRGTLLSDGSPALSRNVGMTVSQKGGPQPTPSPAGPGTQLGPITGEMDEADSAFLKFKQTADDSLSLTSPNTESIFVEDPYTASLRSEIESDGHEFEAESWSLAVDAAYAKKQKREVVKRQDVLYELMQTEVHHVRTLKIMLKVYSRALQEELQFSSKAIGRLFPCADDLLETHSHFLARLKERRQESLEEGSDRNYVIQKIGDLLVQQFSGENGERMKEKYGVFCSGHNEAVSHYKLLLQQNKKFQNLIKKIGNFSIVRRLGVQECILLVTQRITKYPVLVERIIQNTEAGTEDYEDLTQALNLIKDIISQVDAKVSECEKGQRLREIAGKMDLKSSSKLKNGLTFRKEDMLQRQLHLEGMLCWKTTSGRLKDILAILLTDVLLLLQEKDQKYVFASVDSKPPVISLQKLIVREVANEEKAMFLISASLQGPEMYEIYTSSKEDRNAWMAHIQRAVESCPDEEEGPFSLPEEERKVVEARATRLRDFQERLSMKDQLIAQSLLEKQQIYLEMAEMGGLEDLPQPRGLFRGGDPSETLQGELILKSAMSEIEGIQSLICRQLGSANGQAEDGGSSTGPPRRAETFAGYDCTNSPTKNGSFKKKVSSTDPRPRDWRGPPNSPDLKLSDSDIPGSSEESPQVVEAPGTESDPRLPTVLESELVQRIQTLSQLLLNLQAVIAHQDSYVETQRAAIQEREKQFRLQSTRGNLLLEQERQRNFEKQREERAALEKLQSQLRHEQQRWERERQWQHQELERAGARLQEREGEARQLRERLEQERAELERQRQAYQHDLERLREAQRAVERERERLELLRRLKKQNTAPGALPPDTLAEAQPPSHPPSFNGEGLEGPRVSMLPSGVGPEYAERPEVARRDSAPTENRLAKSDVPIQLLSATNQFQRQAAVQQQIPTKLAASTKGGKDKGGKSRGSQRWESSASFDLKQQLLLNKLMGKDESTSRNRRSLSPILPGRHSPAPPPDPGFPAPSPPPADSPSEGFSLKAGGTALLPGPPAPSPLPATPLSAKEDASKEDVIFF
Chain of UniProt Q9H9L4 (Q9H9L4 whole entry, one chain of several): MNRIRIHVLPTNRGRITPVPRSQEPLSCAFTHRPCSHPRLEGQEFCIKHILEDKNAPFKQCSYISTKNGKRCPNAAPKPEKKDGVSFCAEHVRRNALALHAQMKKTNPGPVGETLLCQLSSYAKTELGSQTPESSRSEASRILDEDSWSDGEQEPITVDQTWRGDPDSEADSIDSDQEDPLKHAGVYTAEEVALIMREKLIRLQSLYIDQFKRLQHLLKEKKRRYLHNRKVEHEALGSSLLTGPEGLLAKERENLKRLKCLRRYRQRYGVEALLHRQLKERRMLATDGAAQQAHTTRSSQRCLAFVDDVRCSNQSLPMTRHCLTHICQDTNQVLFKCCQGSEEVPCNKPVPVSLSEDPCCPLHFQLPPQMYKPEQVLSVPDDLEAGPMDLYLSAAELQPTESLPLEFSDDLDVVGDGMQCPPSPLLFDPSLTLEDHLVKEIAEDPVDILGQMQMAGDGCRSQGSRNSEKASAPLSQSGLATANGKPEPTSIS
Chain of UniProt O43716 (O43716 whole entry, looked up, other chains not shown): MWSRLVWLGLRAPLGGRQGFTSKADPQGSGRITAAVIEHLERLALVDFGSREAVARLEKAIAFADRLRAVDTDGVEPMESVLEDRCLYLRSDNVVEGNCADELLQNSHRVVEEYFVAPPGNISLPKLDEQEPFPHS

Target	NP40-soluble protein abundance (concentration: 1mM)	NP40-soluble protein abundance (concentration: 2mM)	NP40-soluble protein abundance (concentration: 4mM)	NP40-soluble protein abundance (concentration: 6mM)	NP40-soluble protein abundance (concentration: 8mM)	NP40-soluble protein abundance (concentration: 10mM)
E7ESS3|K7EKW3|Q71RG4|Q71RG4-2 (UniProt Q71RG4)	1.01 ± 0.037	1.03 ± 0.045	1 ± 0.039	0.996 ± 0.012	1.01 ± 0.037	1 ± 0.032
ARPC2 (UniProt O15144)	0.974 ± 0.033	0.896 ± 0.11	0.937 ± 0.023	0.976 ± 0.031	0.994 ± 0.046	0.957 ± 0.048
A0A0A0MSY9|Q92800|Q92800-2|Q92800-3|Q92800-4|Q92800-5 (UniProt Q92800)	0.978 ± 0.017	0.97 ± 0.022	0.9794 ± 0.0047	0.994 ± 0.016	0.999 ± 0.019	1.001 ± 0.0058
KPNA4 (UniProt O00629)	1.07 ± 0.029	1.074 ± 0.0097	1.07 ± 0.016	1.03 ± 0.047	1.05 ± 0.051	1.05 ± 0.037
J3KQH6|P78364 (UniProt P78364)	1.01 ± 0.067	1.01 ± 0.02	1.01 ± 0.018	1.04 ± 0.047	1.03 ± 0.025	1.05 ± 0.032
E7EQT4|Q9UKV3-5|S4R3H4|Q9UKV3-3 (UniProt Q9UKV3)	1.05 ± 0.061	1.1 ± 0.021	1.05 ± 0.07	1.03 ± 0.09	0.972 ± 0.04	1.04 ± 0.069
F8WF69|P09496-2 (UniProt P09496)	0.9494 ± 0.001	0.919 ± 0.057	0.873 ± 0.05	0.833 ± 0.033	0.806 ± 0.014	0.813 ± 0.018
J3KS94|J3QQK6|P02686|P02686-2 (UniProt P02686)	0.968 ± 0.054	0.993 ± 0.035	0.96 ± 0.03	0.928 ± 0.033	0.896 ± 0.013	0.903 ± 0.029
H0YLE6|Q9NWH9 (UniProt Q9NWH9)	1.05 ± 0.044	1.11 ± 0.083	1.08 ± 0.039	1.12 ± 0.092	1.11 ± 0.094	1.17 ± 0.094
G3XAG1|Q96ME7|Q96ME7-3 (UniProt Q96ME7)	1.04 ± 0.064	1.03 ± 0.1	1.17 ± 0.086	1.39 ± 0.083	1.52 ± 0.039	1.64 ± 0.1
DKC1 (UniProt O60832)	1.049 ± 0.0097	1.1 ± 0.057	1.13 ± 0.028	1.21 ± 0.051	1.29 ± 0.046	1.36 ± 0.083
H0YKD8|P46779 (UniProt P46779)	1.05 ± 0.14	1.02 ± 0.09	1.01 ± 0.13	0.993 ± 0.071	0.919 ± 0.098	1.05 ± 0.16
UniProt O60504-2|O60504	1.03 ± 0.013	0.999 ± 0.018	1.04 ± 0.018	1.03 ± 0.029	1.02 ± 0.029	1.02 ± 0.025
A0A0B4J2E5|Q15269 (UniProt Q15269)	1.05 ± 0.019	1.04 ± 0.098	1.23 ± 0.043	1.38 ± 0.036	1.56 ± 0.074	1.52 ± 0.095
B5MCX3|Q15019|Q15019-2 (UniProt Q15019)	1.027 ± 0.0023	0.997 ± 0.032	1.003 ± 0.0091	0.984 ± 0.026	0.98 ± 0.017	0.952 ± 0.037
F8VX10|F8VXI8|Q9H9L4 (UniProt Q9H9L4)	1.01 ± 0.014	1.06 ± 0.033	1.05 ± 0.033	1.02 ± 0.066	1.031 ± 0.0027	1.04 ± 0.044
B8ZZS2|Q13506|Q13506-2 (UniProt Q13506)	0.9966 ± 0.0056	1.02 ± 0.019	0.9788 ± 0.0084	1.024 ± 0.0073	1.01 ± 0.029	1.008 ± 0.0093
F6U236|Q9BY11 (UniProt Q9BY11)	0.978 ± 0.036	1.03 ± 0.057	0.968 ± 0.018	1 ± 0.063	0.978 ± 0.069	0.989 ± 0.054
B4E0Y9|Q8NBY1|Q9P289 (UniProt Q9P289)	0.999 ± 0.019	1.03 ± 0.059	1.01 ± 0.034	1.05 ± 0.036	1.01 ± 0.045	1.06 ± 0.039
E7EUU4|E7EX73|E9PGM1|Q04637-8|Q04637-4 (UniProt Q04637)	1.06 ± 0.036	1.12 ± 0.039	1.12 ± 0.045	1.14 ± 0.063	1.15 ± 0.039	1.17 ± 0.056
H0YIV9|O43716 (UniProt O43716+H0YIV9)	0.973 ± 0.038	1.02 ± 0.038	1.01 ± 0.03	0.988 ± 0.012	0.977 ± 0.015	0.962 ± 0.013
E9PGC5|Q15262-2|Q15262-3|Q15262-4|Q5TG12|Q15262 (UniProt Q15262)	1.02 ± 0.011	1.04 ± 0.053	1.02 ± 0.028	1.01 ± 0.015	0.997 ± 0.011	1.01 ± 0.019
G5E994|Q5VW38|Q5VW38-2 (UniProt Q5VW38)	1.026 ± 0.0089	1.01 ± 0.018	0.976 ± 0.02	0.983 ± 0.024	1.01 ± 0.021	1.018 ± 0.0091
CCNT1 (UniProt O60563)	1.1 ± 0.051	1.19 ± 0.074	1.21 ± 0.064	1.25 ± 0.12	1.31 ± 0.11	1.4 ± 0.14
H3BLV9|Q5R363|Q96SB4|Q96SB4-3|Q96SB4-4 (UniProt Q96SB4)	1.08 ± 0.011	1.14 ± 0.035	1.22 ± 0.035	1.29 ± 0.036	1.359 ± 0.011	1.46 ± 0.044
H7C1I0|Q96K37|Q96K37-2 (UniProt Q96K37)	1.02 ± 0.041	1.03 ± 0.017	1.02 ± 0.022	1.02 ± 0.039	1.05 ± 0.054	1.07 ± 0.056
A0A0A6YYC8|I3L1I5 (UniProt I3L1I5)	1.01 ± 0.027	1.02 ± 0.04	1.02 ± 0.012	1.01 ± 0.023	1 ± 0.02	1.009 ± 0.0072
H7BXF5|Q9H0E3-3 (UniProt Q9H0E3)	1.05 ± 0.041	1.09 ± 0.035	1.02 ± 0.03	1.03 ± 0.039	0.993 ± 0.016	1.05 ± 0.057
I3VM54|Q9Y2K7 (UniProt Q9Y2K7)	1.02 ± 0.016	1.08 ± 0.045	1.17 ± 0.037	1.26 ± 0.12	1.31 ± 0.11	1.43 ± 0.17
